From PubChem BioAssay (NCI) come the findings set out here.

The panel holds about 83,000 compounds, 20% with a hit somewhere; the sample as a whole holds those more often.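 For each line, cells grew in 96-well plates with the test compound present at a single concentration for 48 hours.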 Values without a mark were called inactive. The source made the active and inactive calls. The calls were made as follows: active = growth percent below 10; inactive = the rest.

The subject of this assay is HL-60(TB) leukemia. In words: NCI-60 one-dose screen, 48 h (100 = growth as untreated, 0 = no growth, -100 = all killed). Particulars: 10 µM unless noted.
As to `COc1cccc(-c2cc(C(=O)Nc3ccc(/C=C/c4ccc(OC5CCN(C)CC5)cc4)cc3)ccc2OC)c1`, the growth is 9.98% (active).

For `CN1CCN(Cc2ccc(NC(=O)c3cncc(C#Cc4cncc5ncccc45)c3)cc2C(F)(F)F)CC1`, the growth is -3.29% (active). Take `COC(=O)c1cccc2c1N(C)c1c(cccc1C(=O)OC)CC2`: the growth is 71.6%. The same measure for `N#Cc1c(-c2cccc(F)c2)cc(-c2ccc(Br)s2)[nH]c1=O`: 67%; for `CC12CCC(/C(=C/NNc3ccc([N+](=O)[O-])cc3[N+](=O)[O-])C1=O)C2(C)C` (stereo not given): 110%; for `c1ccc(CCn2nnc3c(Nc4ccc(N5CCOCC5)cc4)ncnc32)cc1`: 96.7%.

As to `CC(=O)Nc1c(Cl)cc2c(c1Cl)Cc1cc([N+](=O)[O-])ccc1-2`, the growth is 96.3%.

`COc1c(O)c2c3c(c1OC)-c1ccccc1CC3N(S(=O)(=O)c1ccc(C)cc1)CC2` (stereo not given): the growth was 5.73% (active).

Take `CCCCCCCCCCCCCCCCCBr`: the growth is 103%.

With `COc1ccc(/C=C2\COc3ccc(O)cc3C2=O)cc1`, the growth is -33.1% (active). The same measure for `COc1cc(-c2nc3ccccc3[nH]2)ccc1OCC(=O)N=Nc1c(O)[nH]c2ccc(Cl)cc12`: -30.8% (active).

For the molecule `COC(=O)C1=Nc2ccc(F)cc2/C1=C/c1sc(=S)[nH]c1O`, the growth is -28.8% (active). As to `COc1cc(OC)c(/C=C/S(=O)(=O)Cc2cnc(OC)c(N)c2)c(OC)c1`, the growth was -39.5% (active). The same measure for `Cc1ccc(N=c2nc3sc4c(C)ccc(C)c4n3c(N)c2C#N)cc1`: 108%. The same measure for `Cc1cn(-c2cc(C(=O)Nc3cccc(-n4ccc5c(NC(=O)c6ccccc6)nccc54)c3)cc(C(F)(F)F)c2)cn1`: 3.73% (active); for `CCOc1ccc(Cc2nccc3cc(OCC)c(OCC)cc23)cc1OCC`: 10.5%.

Regarding `Nc1ccc(Br)cc1C(F)(F)F`, the growth is 90.2%. As for `COc1ccc(NC(=O)c2cc(NCc3cc(O)ccc3O)ccc2O)cc1`, the growth is 43.8%.

For the molecule `Nc1c(C(=O)Nc2cccc3ccccc23)sc2nc3c(cc12)CCCC3`, the growth is -11.1% (active). The same measure for `CN(C)CCCC1(c2ccc(F)cc2)OCc2cc(-c3ccc(C(F)(F)F)nc3)ccc21` (stereo not given): 43.1%; for `O=C(CNC(=O)OCc1ccccc1)NCC(=O)Oc1ccc([N+](=O)[O-])cc1`: 141%; for `O=C(Nc1ccccc1O)c1ccc(-c2ccc(Cl)cc2Cl)o1`: 83.7%. The same measure for `COc1cccc2c1C(=O)c1c(O)c3c(c(O)c1C2=O)C[C@@](O)(C(=O)COC(=O)c1cccnc1)C[C@@H]3OC1CC(N)C(O)C(C)O1` (stereo not given in full): -27% (active); for `CCOC(=O)C1=C(C(F)(F)F)NC(=S)NC1CN1C(=O)c2ccccc2C1=O` (stereo not given): 86.7%; for `CNc1ccc(Nc2ccc(S(=O)(=O)O)cc2)c2c1C(=O)c1ccccc1C2=O`: 120%.

Take `C[C@]12CC[C@H]3[C@@H](CCC4=CC(=O)CC[C@@]43C)[C@@H]1CC[C@@H]2c1csc(N)n1`: the growth was 0.82% (active). With `O=C1NC(=C(Cl)Cl)/C(=N\S(=O)(=O)NCc2ccccc2)N1`, the growth is 97%. The same measure for `Cc1c(C(N)=O)sc2ncn(Cc3ccccc3)c(=O)c12`: 118%; for `CCCCN(CCCC)CCCN=c1nc2c(c(N)n1-c1ccccc1)c(=S)n(-c1ccccc1)c(=S)n2-c1ccccc1`: -74.8% (active); for `CC(C)N(C(=S)SSC(=S)N(C(C)C)C(C)C)C(C)C`: 122%. The same measure for `C=COCCCCCCCCCCCCCCCCCC`: 73.8%; for `NC1=C(C/C(N)=N\O)C(c2ccccc2Cl)c2c(ccc3ccccc23)O1` (stereo not given): 84.9%; for `c1ccc(OCc2nnc(-c3ccc(Oc4ccccc4)cc3)o2)cc1`: 99.6%.

On to `CCc1ccc(-c2ccc(Nc3ccccc3)nn2)cc1S(N)(=O)=O`, for which the growth was 47.4%. The same measure for `CC(C)N(CCCC#N)C(C)C`: 102%; for `COc1cc(/C=N/NC(=O)c2ccccc2Nc2cccc(C(F)(F)F)c2)cc(OC)c1OC`: -5.58% (active); for `COC(=O)Nc1nc2ccc(C3(c4ccc(F)cc4)OCCO3)cc2[nH]1`: -25.1% (active). Regarding `O=C1/C=C/[C@@H](O)[C@@H]2C[C@@H](O)C[C@H]2/C=C/CCC[C@@H](C(F)(F)F)O1`, the growth is 104%.

Consider `COc1ccc(C(=O)Nc2cccc(C3CCc4c(cc(OC)c(OC)c4OC)O3)c2)cc1` (stereo not given), for which the growth is 10.7%.

Take `O=C(O)c1cc(I)ccc1O`: the growth is 103%.
